# According to PubChem BioAssay AID1159580 (chemical genetic matrix, 2015):
# “And” between values parts separate entries of the source, which are not always exact repeats. Equal entries are not always repeated. Among all 5,500 compounds or so, about 2,000 (36%) were called active. Inconclusive results (about 18%) are left out. The list shows a part of the results. Values without a mark were called inactive. No stated cut-off is given here; in the data, active means normalized growth mostly below about 0.91 (no sharp cut-off); inconclusive means no clear call, values can overlap the other calls; inactive means mostly above about 0.92.
# Experiment: chemical genetic growth profiling, strain panel (AID 1159580);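 further: tested at 20 µM; growth read once vehicle control cultures reached saturation at 30 °C; 1 = growth at the plate median or of vehicle wells; lower values mean less growth of the strain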
# Settings: growth OD
# [1] = S. cerevisiae deletion strains, locus YBR229C, strain ROT2, hits give low values
# [2] = S. cerevisiae deletion strains, locus YDL101C, strain DUN1, hits give low values
# [3] = S. cerevisiae deletion strains, locus YEL061C, strain CIN8, hits give low values
# [4] = S. cerevisiae deletion strains, locus YGR078C, strain PAC10, hits give low values
# [5] = S. cerevisiae deletion strains, locus YHR030C, strain SLT2, hits give low values
# [6] = S. cerevisiae deletion strains, locus YHR087W, strain rtc3, hits give low values
# [7] = S. cerevisiae deletion strains, locus YJL095W, strain BCK1, hits give low values
# [8] = S. cerevisiae deletion strains, locus YJR043C, strain POL32, hits give low values
# [9] = S. cerevisiae deletion strains, locus YJR075W, strain HOC1, hits give low values
# [10] = S. cerevisiae deletion strains, locus YKL190W, strain CNB1, hits give low values
# [11] = S. cerevisiae deletion strains, locus YLR039C, strain RIC1, hits give low values
# [12] = S. cerevisiae deletion strains, locus YLR058C, strain SHM2 (second series), hits give low values
# [13] = S. cerevisiae deletion strains, locus YLR085C, strain ARP6, hits give low values
# [14] = S. cerevisiae deletion strains, locus YLR262C, strain YPT6, hits give low values
# [15] = S. cerevisiae deletion strains, locus YML094W, strain GIM5, hits give low values
# [16] = S. cerevisiae deletion strains, locus YMR219W, strain ESC1, hits give low values
# [17] = S. cerevisiae deletion strains, locus YMR263W, strain SAP30, hits give low values
# [18] = S. cerevisiae deletion strains, locus YMR307W, strain GAS1, hits give low values
# [19] = S. cerevisiae deletion strains, locus YNL153C, strain GIM3, hits give low values
# [20] = S. cerevisiae deletion strains, locus YNL298W, strain CLA4 (second series), hits give low values
# [21] = S. cerevisiae deletion strains, locus YNL322C, strain KRE1, hits give low values
# [22] = S. cerevisiae deletion strains, locus YNR030W, strain Alg12, hits give low values
# [23] = S. cerevisiae deletion strains, locus YOL006C, strain TOP1, hits give low values
# [24] = S. cerevisiae deletion strains, locus YPL055C, strain LGE1, hits give low values
# [25] = S. cerevisiae deletion strains, locus YPL241C, strain CIN2, hits give low values
# [26] = S. cerevisiae deletion strains, locus YPR135W, strain CTF4, hits give low values
# [27] = S. cerevisiae deletion strains, locus YAL013W, strain DEP1, hits give low values
# [28] = S. cerevisiae deletion strains, locus YDR150W, strain NUM1, hits give low values
# [29] = S. cerevisiae strains, strain wild type, hits give low values
compound,measurement,setting,value
Nc1ccc(Oc2ccc(Cl)cc2C2CCCCC2)nc1,normalized growth,[1],0.821 (active)
same,normalized growth,[2],0.897 (active)
same,normalized growth,[3],0.845 (active)
same,normalized growth,"S. cerevisiae deletion strains, locus YGR052W, strain FMP48, hits give low values",0.796
same,normalized growth,[4],0.855 (active)
same,normalized growth,[5],0.181 (active) and 0.708 (active)
same,normalized growth,"S. cerevisiae deletion strains, locus YHR079C, strain IRE1, hits give low values",0.794 (active)
same,normalized growth,"S. cerevisiae deletion strains, locus YHR082C, strain KSP1, hits give low values",0.766 (active)
same,normalized growth,[6],0.702 (active)
same,normalized growth,[7],0.849
same,normalized growth,[8],0.852 (active)
same,normalized growth,"S. cerevisiae deletion strains, locus YJR066W, strain TOR1, hits give low values",0.787 (active)
same,normalized growth,[9],0.689 (active)
same,normalized growth,"S. cerevisiae deletion strains, locus YKL171W, strain NNK1, hits give low values",0.889
same,normalized growth,[10],0.658 (active)
same,normalized growth,"S. cerevisiae deletion strains, locus YKL203C, strain TOR2, hits give low values",0.92
same,normalized growth,[11],0.386 (active)
same,normalized growth,[12],0.915 (active)
same,normalized growth,[13],0.451 (active)
same,normalized growth,"S. cerevisiae deletion strains, locus YLR113W, strain HOG1, hits give low values",0.705
same,normalized growth,[14],0.355 (active)
same,normalized growth,[15],0.636 (active)
same,normalized growth,[16],0.935 (active)
same,normalized growth,[17],0.824 (active)
same,normalized growth,[18],0.162 (active)
same,normalized growth,[19],0.905 (active)
same,normalized growth,"S. cerevisiae deletion strains, locus YNL207W, strain RIO2, hits give low values",0.918
same,normalized growth,[20],0.528 (active)
same,normalized growth,[21],0.945
same,normalized growth,[22],0.601 (active)
same,normalized growth,[23],0.728 (active)
same,normalized growth,"S. cerevisiae deletion strains, locus YOR119C, strain RIO1, hits give low values",0.879
same,normalized growth,"S. cerevisiae deletion strains, locus YOR231W, strain MKK1, hits give low values",0.941
same,normalized growth,[24],0.745 (active)
same,normalized growth,[25],0.675 (active)
same,normalized growth,"S. cerevisiae deletion strains, locus YPL256C, strain CLN2, hits give low values",0.748 (active)
same,normalized growth,[26],0.365 (active)
Cc1cc(Cl)ccc1Oc1ccc(N)cn1,normalized growth,[27],0.989
same,normalized growth,[1],0.977
same,normalized growth,[2],0.971
same,normalized growth,[28],0.898
same,normalized growth,[3],0.993
same,normalized growth,[4],0.984
same,normalized growth,[5],0.486 (active)
same,normalized growth,[6],0.989
same,normalized growth,[8],0.977
same,normalized growth,[9],0.952
same,normalized growth,[10],0.928 (active)
same,normalized growth,[11],0.541 (active)
same,normalized growth,[12],0.986
same,normalized growth,[13],0.602 (active)
same,normalized growth,[14],0.544 (active)
same,normalized growth,[15],0.878
same,normalized growth,[16],0.992
same,normalized growth,[17],0.92
same,normalized growth,"S. cerevisiae deletion strains, locus YNL128W, strain TEP1, hits give low values",1
same,normalized growth,[19],0.99
same,normalized growth,[20],0.891
same,normalized growth,[21],1.01
same,normalized growth,[22],0.981
same,normalized growth,[23],0.938
same,normalized growth,[24],0.889
same,normalized growth,[25],0.917
same,normalized growth,[26],0.602 (active)
same,normalized growth,[29],0.953
CC(=O)OC1CC(O)C(C)(C)C2CC(=O)C3(C)C(CCC4(C)C(c5ccoc5)OC(=O)C5OC543)C12C (stereo not given),normalized growth,[27],0.996
same,normalized growth,"S. cerevisiae deletion strains, locus YBR021W, strain FUR4, hits give low values",0.947
same,normalized growth,[1],0.994
same,normalized growth,"S. cerevisiae deletion strains, locus YCL029C, strain bik1, hits give low values",0.987
same,normalized growth,"S. cerevisiae deletion strains, locus YDL035C, strain GPR1, hits give low values",0.988
same,normalized growth,"S. cerevisiae deletion strains, locus YDL074C, strain BRE1, hits give low values",0.945
same,normalized growth,[2],0.992
same,normalized growth,"S. cerevisiae deletion strains, locus YDL134C, strain PPH21, hits give low values",1.02
same,normalized growth,"S. cerevisiae deletion strains, locus YDL185W, strain tfp1, hits give low values",0.995
same,normalized growth,"S. cerevisiae deletion strains, locus YDL192W, strain arf1, hits give low values",0.971
same,normalized growth,"S. cerevisiae deletion strains, locus YDR101C, strain arx1, hits give low values",0.974
same,normalized growth,[28],1.01
same,normalized growth,"S. cerevisiae deletion strains, locus YDR162C, strain NBP2, hits give low values",1.01
same,normalized growth,"S. cerevisiae deletion strains, locus YDR318W, strain mcm21, hits give low values",1.01
same,normalized growth,"S. cerevisiae deletion strains, locus YDR388W, hits give low values",0.998
same,normalized growth,"S. cerevisiae deletion strains, locus YDR502C, strain sam2, hits give low values",0.991
same,normalized growth,[3],1
same,normalized growth,"S. cerevisiae deletion strains, locus YER110C, hits give low values",0.985
same,normalized growth,"S. cerevisiae deletion strains, locus YER155C, strain BEM2, hits give low values",0.992
same,normalized growth,"S. cerevisiae deletion strains, locus YER167W, strain BCK2, hits give low values",0.996
same,normalized growth,"S. cerevisiae deletion strains, locus YGL078C, strain dbp3, hits give low values",0.968
same,normalized growth,"S. cerevisiae deletion strains, locus YGL086W, strain mad1, hits give low values",0.978
same,normalized growth,"S. cerevisiae deletion strains, locus YGL248W, strain PDE1, hits give low values",1.01
same,normalized growth,"S. cerevisiae deletion strains, locus YGR135W, strain pre9, hits give low values",1.02
same,normalized growth,"S. cerevisiae deletion strains, locus YGR229C, strain SMI1, hits give low values",0.998
same,normalized growth,"S. cerevisiae deletion strains, locus YGR252W, strain gcn5, hits give low values",1.04
same,normalized growth,[5],0.995
same,normalized growth,"S. cerevisiae deletion strains, locus YHR079C, strain IRE1 (second series), hits give low values",0.988
same,normalized growth,"S. cerevisiae deletion strains, locus YHR094C, strain hxt1, hits give low values",0.989
same,normalized growth,"S. cerevisiae deletion strains, locus YHR129C, strain ARP1, hits give low values",0.99
same,normalized growth,"S. cerevisiae deletion strains, locus YHR200W, strain rpn10, hits give low values",1.01
same,normalized growth,"S. cerevisiae deletion strains, locus YIL066C, strain RNR3, hits give low values",1.01
same,normalized growth,"S. cerevisiae deletion strains, locus YIL073C, strain SPO22, hits give low values",1.06
same,normalized growth,"S. cerevisiae deletion strains, locus YIL125W, strain kgd1, hits give low values",0.997
same,normalized growth,"S. cerevisiae deletion strains, locus YIR030C, strain dcg1, hits give low values",0.992
same,normalized growth,[7],1.03
same,normalized growth,"S. cerevisiae deletion strains, locus YJL134W, strain LCB3, hits give low values",0.988
same,normalized growth,"S. cerevisiae deletion strains, locus YJL168C, strain set2, hits give low values",0.995
same,normalized growth,"S. cerevisiae deletion strains, locus YJL187C, strain SWE1 (second series), hits give low values",0.996
same,normalized growth,[8],0.989
same,normalized growth,[9],1.01
same,normalized growth,"S. cerevisiae deletion strains, locus YKL009W, strain mrt4, hits give low values",0.931
same,normalized growth,"S. cerevisiae deletion strains, locus YKL068W, hits give low values",0.996
same,normalized growth,"S. cerevisiae deletion strains, locus YKL085W, strain MDH1 (second series), hits give low values",0.999
same,normalized growth,"S. cerevisiae deletion strains, locus YKL085W, strain MDH1, hits give low values",0.999
same,normalized growth,"S. cerevisiae deletion strains, locus YKR001C, strain vps1, hits give low values",1
same,normalized growth,[11],0.995
same,normalized growth,"S. cerevisiae deletion strains, locus YLR058C, strain SHM2, hits give low values",1
same,normalized growth,"S. cerevisiae deletion strains, locus YLR102C, strain apc9, hits give low values",0.996
same,normalized growth,[14],1.02
same,normalized growth,"S. cerevisiae deletion strains, locus YLR268W, strain sec22, hits give low values",0.96
same,normalized growth,"S. cerevisiae deletion strains, locus YLR330W, strain CHS5, hits give low values",1.01
same,normalized growth,"S. cerevisiae deletion strains, locus YLR342W, strain FKS1 (second series), hits give low values",1.01
same,normalized growth,"S. cerevisiae deletion strains, locus YLR371W, strain rom2, hits give low values",0.99
same,normalized growth,"S. cerevisiae deletion strains, locus YLR418C, strain cdc73, hits give low values",0.999
same,normalized growth,"S. cerevisiae deletion strains, locus YML016C, strain PPZ1, hits give low values",0.985
same,normalized growth,"S. cerevisiae deletion strains, locus YML032C, strain rad52, hits give low values",1.03
same,normalized growth,"S. cerevisiae deletion strains, locus YML124C, strain tub3, hits give low values",1
same,normalized growth,"S. cerevisiae deletion strains, locus YMR078C, strain ctf18, hits give low values",0.988
same,normalized growth,"S. cerevisiae deletion strains, locus YMR223W, strain ubp8, hits give low values",1.01
same,normalized growth,[18],0.971
same,normalized growth,"S. cerevisiae deletion strains, locus YNL067W, strain RPL9B, hits give low values",1.01
same,normalized growth,"S. cerevisiae deletion strains, locus YNL233W, strain BNI4, hits give low values",0.987
same,normalized growth,"S. cerevisiae deletion strains, locus YNL250W, strain rad50, hits give low values",0.989
same,normalized growth,"S. cerevisiae deletion strains, locus YNL271C, strain bni1, hits give low values",0.983
same,normalized growth,"S. cerevisiae deletion strains, locus YNL298W, strain CLA4, hits give low values",0.968
same,normalized growth,"S. cerevisiae deletion strains, locus YNL307C, strain MCK1, hits give low values",0.98
same,normalized growth,[21],0.999
same,normalized growth,"S. cerevisiae deletion strains, locus YNR052C, strain pop2, hits give low values",0.996
same,normalized growth,[23],0.972
same,normalized growth,"S. cerevisiae deletion strains, locus YOL012C, strain htz1",0.734
same,normalized growth,"S. cerevisiae deletion strains, locus YOL147C, strain pex11, hits give low values",0.989
same,normalized growth,"S. cerevisiae deletion strains, locus YOR061W, strain CKA2, hits give low values",0.991
same,normalized growth,"S. cerevisiae deletion strains, locus YOR069W, strain VPS5, hits give low values",0.985
same,normalized growth,"S. cerevisiae deletion strains, locus YOR136W, strain idh2, hits give low values",0.966
same,normalized growth,"S. cerevisiae deletion strains, locus YOR144C, strain elg1, hits give low values",0.996
same,normalized growth,"S. cerevisiae deletion strains, locus YOR184W, strain ser1, hits give low values",0.982
same,normalized growth,"S. cerevisiae deletion strains, locus YOR316C, strain cot1, hits give low values",0.992
same,normalized growth,[24],0.999
same,normalized growth,"S. cerevisiae deletion strains, locus YPR119W, strain clb2, hits give low values",0.992
same,normalized growth,"S. cerevisiae deletion strains, locus YPR141C, strain kar3, hits give low values",0.987
same,normalized growth,"S. cerevisiae deletion strains, locus YPR163C, strain tif3, hits give low values",1
same,normalized growth,"S. cerevisiae deletion strains, locus YPR167C, strain met16, hits give low values",0.985
same,normalized growth,"S. cerevisiae deletion strains, strain wtn01, hits give low values",0.958
same,normalized growth,[29],1
